HCMV inh – inhibitors of human cytomegalovirus; HFF cells, HCMV-luciferase reporter, 72 h; active compounds read low; activity change, negative = inhibition, % at 57.5 µM; 4.5% of 410,000 active; AID 1259415; in the data active = activity change below about -60%; inconclusive = no clear call, values can overlap the other calls; inactive = above about -39%
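Luciferase read-out from HCMV-luciferase-infected HFFs (MOI 1 PFU/cell) 72 h post infection at 37C; compounds added after 16 h cell attachment; activity normalized between buffer-only basal and Salinomycin (10uM) inhibitor controls.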
Pf growth 96h – P. falciparum growth inhibition at 96 hours; P. falciparum luciferase reporter growth, 96 h; Potency, µM (doses to about 28.7 µM), hits mostly inhibitors; 6.9% of 320,000 active
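Erythrocytes infected with luciferase-expressing P. falciparum were dispensed at 2% hematocrit and 0.05% parasitemia (final), then incubated with compounds 96 hours at 37 C in 5% CO2. Luminescence after detection reagent addition reported growth.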
HCV inhibitor – blocks hepatitis C virus. Huh7.5.1 HCVcc-Cre infection, luciferase reporter, 44 h. 3.4% of 340,000 active. Potency, µM (highest dose often 41.8 µM), actives largely listed as inhibitors. AID 651820
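A cell-based infection assay in which seeded cells (1,000 per well) receive test compound after 4 h, are inoculated with HCVcc-Cre at approximately 0.5 moi, and are incubated 44 h before luminescence detection.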
Pf growth 48h – inhibits P. falciparum growth in the first generation, 48 h. P. falciparum luciferase growth in erythrocytes, 48 h. Potency, µM (doses to about 28.7 µM), actives largely listed as inhibitors. 5.9% of 310,000 active. AID 504832
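Luciferase-expressing parasites in RBCs, 2% Hct / 0.1% parasitemia final; RPMI 1640 + 0.5% Albumax; 37 C, 5% CO2, one generation; luminescence read-out, lower signal = inhibition.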
Large screens that a line does not name were inactive. An excerpt weighted towards active compounds, which were near 13% of everything screened. Unless noted, calls come from the whole dose curve; as a rule, active = well fitted inhibition curve with a large enough effect; inconclusive = small, poorly fitted or top-dose-only effect, or another doubt; inactive = no such curve, though single readings can be large or run the other way.

O=C1C2C(c3ccccc3)CC=CC2[C@H](c2ccc3ccccc3c2)N1Cc1ccccc1 (some centres undefined)	Pf growth 96h inconclusive, Pf growth 48h inconclusive
CC(C)(C)C(C)(C)CN=CN1c2ccccc2-n2cccc2C1c1cccc(F)c1 (centres undefined)	none (no result: Pf growth 96h, HCV inhibitor, Pf growth 48h)
CC1(c2ccccc2)NC(=O)N(CC(=O)Nc2ccc(C(N)=O)cc2)C1=O (centres undefined)	HCMV inh -62
CCOC(=O)[C@H]1[C@H]2COc3cc(OC)ccc3[C@@H]2N2C(=O)c3cc(C)ccc3NC(=O)[C@@]12C	Pf growth 96h 2.3µM, Pf growth 48h 4.7µM
CCOC(=O)c1c(-c2ccc(OC)cc2)csc1NC(=O)C1CCCO1 (centres undefined)	HCMV inh inconclusive, HCV inhibitor inconclusive, Pf growth 48h inconclusive
CC(=O)N1CCCc2cc(S(=O)(=O)N3CCC(C(=O)NCCC(C)C)CC3)ccc21	none (no result: Pf growth 96h, HCV inhibitor, Pf growth 48h)
COc1cc2c(C)nc3onc(-c4ccccc4)c3c2cc1OC	HCV inhibitor inconclusive (no result: Pf growth 96h)
CCOc1ccc(N2C(=O)C(CC(=O)Nc3ccc(F)cc3)N(Cc3ccccn3)C2=S)cc1 (centres undefined)	Pf growth 96h inconclusive, Pf growth 48h inconclusive
Cc1cc(NC(=O)c2cccc(S(=O)(=O)N3CCC(C)CC3)c2)no1	Pf growth 48h inconclusive
Cc1ccc2oc(-c3cccc(NC(=O)C4CCCO4)c3)nc2c1 (centres undefined)	Pf growth 96h 10µM, HCV inhibitor inconclusive
CCN1CCN(c2nc3c(c(=O)[nH]c(=O)n3C)n2Cc2cccc(C)c2)CC1	none (no result: Pf growth 96h, HCV inhibitor, Pf growth 48h)
C=CCN1C[C@@H](COCc2ccccc2)OCCS1(=O)=O	none (no result: Pf growth 96h, HCV inhibitor, Pf growth 48h)
C=CCn1c(SCCCc2ccccc2)nc2c1c(=O)[nH]c(=O)n2C	Pf growth 96h 4.1µM, HCV inhibitor inconclusive, Pf growth 48h inconclusive
O=C(c1ccc(Cl)c(S(=O)(=O)N2CCc3ccccc32)c1)N1CCN(c2ccccc2O)CC1	HCV inhibitor inconclusive (no result: Pf growth 96h, Pf growth 48h)
Cc1ccccc1N(Cc1cc(=O)[nH]c2ccccc12)C(=O)C(C)C	Pf growth 96h inconclusive, Pf growth 48h 15µM
Cc1ccc(S(=O)(=O)CCC(=O)Nc2nc(-c3cccnc3)cs2)cc1	none
CC(C#Cc1c([C@@H](C)Oc2ccccc2)nnn1Cc1ccccc1)Oc1ccccc1 (some centres undefined)	Pf growth 96h 9.3µM, Pf growth 48h 12µM
CCCCCC(/C=N/Nc1ccc(S(=O)(=O)N2CCOCC2)cc1[N+](=O)[O-])=C\c1ccccc1	HCMV inh -96, Pf growth 48h inconclusive (no result: Pf growth 96h)
Cc1cc(N2CCN(C)CC2)ccc1NC(=O)c1c2c(nc3ccccc13)CCN(Cc1ccccc1)C2	Pf growth 96h inconclusive, HCV inhibitor 2µM, Pf growth 48h inconclusive (no result: HCMV inh)
CCc1ccc(C(=O)C(C)CN2CCCCC2)cc1 (centres undefined)	Pf growth 96h 1.5µM (no result: HCMV inh, HCV inhibitor)
Cc1ccc(-c2csc(N3CCN(c4cc5c(cc4Cl)nc(C)n5CCN4CCCCC4)CC3)n2)cc1	Pf growth 96h 2.1µM, HCV inhibitor inconclusive, Pf growth 48h inconclusive
CCCCN(CCCC)CC(O)Cn1cc(/C=C/C(=O)c2ccccc2)c2ccccc21 (centres undefined)	HCMV inh -105.9 (no result: Pf growth 96h, HCV inhibitor, Pf growth 48h)
Cc1ccc(OCCSc2nc3ccccc3n2CC(=O)N2CCOCC2)cc1C	none (no result: Pf growth 96h, HCV inhibitor, Pf growth 48h)
CCn1c2ccccc2c2cc(NC(=O)c3cccc(OC)c3)ccc21	HCV inhibitor 11µM, Pf growth 48h inconclusive
OCc1cccc[n+]1Cc1ccccc1	none (no result: Pf growth 96h, Pf growth 48h)
O=C(Nc1ccc(Cc2ccncc2)cc1)c1ccc(S(=O)(=O)N2CCCC2)cc1	HCMV inh -87, HCV inhibitor 5µM
Cc1ccsc1C(=O)NNC(=O)c1cccc(S(=O)(=O)N2CCCC2)c1	HCMV inh active
Oc1c(N=NC(=S)Nc2ccccc2F)c2ccccc2n1Cc1ccccc1Cl	Pf growth 96h inconclusive, HCV inhibitor inconclusive, Pf growth 48h 5.2µM
Cc1nn(-c2ccccc2)c(C)c1/C=N/NC(=O)c1cc(O)cc(O)c1	Pf growth 96h inconclusive, Pf growth 48h inconclusive
Cc1cccn2c(=O)c3cc(C(=O)Nc4ccc(Cl)c(Cl)c4)sc3nc12	none (no result: Pf growth 96h, HCV inhibitor, Pf growth 48h)
COc1ccccc1CC(=O)NNC(=O)c1cccs1	Pf growth 96h 0.26µM
CCCN1CCC(C)(C(=O)Nc2cccc(OC(C)C)c2)C1 (centres undefined)	none (no result: Pf growth 96h, HCV inhibitor, Pf growth 48h)
Cc1ccc(-c2c[n+]3c(n2-c2ccccc2)SCC3)cc1	HCMV inh -73, Pf growth 96h inconclusive, HCV inhibitor inconclusive, Pf growth 48h inconclusive
Cc1ccc2nc(C(F)(F)F)c(C#N)c(N)c2c1	HCMV inh -107, Pf growth 96h inconclusive, HCV inhibitor 25µM
COc1ccc(OCCC(=O)Nc2ccccc2)cc1	none
COc1ccc(NC(=O)c2ccccc2)cc1	HCV inhibitor 0.56µM
COCc1ccc(CN2CCCC(C(=O)Nc3ccc(-c4cccc(OC)c4)cc3)C2)o1 (centres undefined)	HCMV inh inconclusive, HCV inhibitor 10µM, Pf growth 48h inconclusive
CCOc1ccccc1C(=O)N1CC(=O)Nc2ccc(C)cc2C1c1ccccc1 (centres undefined)	none (no result: Pf growth 96h, HCV inhibitor, Pf growth 48h)
COC(=O)c1cn(C)c2ccc(S(=O)(=O)N3CCCC3)cc2c1=O	Pf growth 96h 3.7µM
OCCNCCCCSc1ccc(Cl)cc1	HCV inhibitor 10µM, Pf growth 48h inconclusive
Cc1ccc(NC(=O)CSc2nc3ccc(NC(=O)c4ccco4)cc3s2)c(C)c1	none (no result: Pf growth 96h, HCV inhibitor, Pf growth 48h)
N#Cc1ccc(-c2csc(NNC(=O)c3ccc(Br)cc3)n2)cc1	HCMV inh -106, Pf growth 96h 2.9µM, HCV inhibitor 8.9µM, Pf growth 48h 1.7µM
CC(C)c1ccccc1NC(=O)COC(=O)c1c2c(nc3ccccc13)CCN(Cc1ccccc1)C2	Pf growth 96h 13µM, HCV inhibitor inconclusive, Pf growth 48h 8.3µM
CCOc1ccc(OCC)c(NC(=O)CSc2nc3cccnc3n2C)c1	HCMV inh -63, HCV inhibitor 6.3µM, Pf growth 48h inconclusive
CCc1ccc(NC(=O)CSc2nc3nccnc3c(=O)n2CCc2c[nH]c3ccccc23)cc1	none (no result: Pf growth 96h, HCV inhibitor, Pf growth 48h)
O=C(CCC1N=C2c3ccccc3N=C(SCc3ccc(F)cc3)N2C1=O)NC1CCCCC1 (centres undefined)	none (no result: Pf growth 96h, HCV inhibitor, Pf growth 48h)
O=C(c1ccccc1)C(CN1CCCCC1)c1ccccc1 (centres undefined)	HCMV inh -68, HCV inhibitor inconclusive (no result: Pf growth 96h, Pf growth 48h)
O=C1OC(CN2CCOCC2)CN1N=Cc1ccc([N+](=O)[O-])o1 (centres undefined)	HCMV inh inconclusive, Pf growth 96h inconclusive, Pf growth 48h 13µM
Cc1cc(-c2ccc(C)c(S(=O)(=O)N3CCCC(C)C3)c2)on1 (centres undefined)	none (no result: Pf growth 96h, HCV inhibitor, Pf growth 48h)
O=C(Nc1cccc(Cl)c1)Nc1nnc(CC2=CCCCC2)s1	HCMV inh -98, Pf growth 96h inconclusive, HCV inhibitor inconclusive, Pf growth 48h 15µM
O=C(O)c1cccc(-c2nc(-c3ccccc3C(F)(F)F)no2)c1	Pf growth 96h inconclusive, Pf growth 48h 4.1µM (no result: HCMV inh, HCV inhibitor)
Cc1ccccc1NC(=O)CCc1c(C)nn(-c2ccc(N3CCCCC3)nn2)c1C	HCV inhibitor inconclusive, Pf growth 48h inconclusive

Screening results as filed in PubChem BioAssay.
